# Source: ChEMBL document CHEMBL1201862, “PubChem BioAssay data set” (2004)
# About 2,100 (0.53%) of roughly 400,000 compounds were called active. Another 14% or so got no clear call; they are omitted. How the calls were made is not given here. Many of the other results were omitted from the sample, so actives are more common in it than they were.
# Target: Ataxin-2 (Homo sapiens) (UniProt Q99700)
# Test: qHTS for Inhibitors of ATXN expression.
# Format: functional
# Ataxin-2 (Homo sapiens), sequence (Q99700 whole entry): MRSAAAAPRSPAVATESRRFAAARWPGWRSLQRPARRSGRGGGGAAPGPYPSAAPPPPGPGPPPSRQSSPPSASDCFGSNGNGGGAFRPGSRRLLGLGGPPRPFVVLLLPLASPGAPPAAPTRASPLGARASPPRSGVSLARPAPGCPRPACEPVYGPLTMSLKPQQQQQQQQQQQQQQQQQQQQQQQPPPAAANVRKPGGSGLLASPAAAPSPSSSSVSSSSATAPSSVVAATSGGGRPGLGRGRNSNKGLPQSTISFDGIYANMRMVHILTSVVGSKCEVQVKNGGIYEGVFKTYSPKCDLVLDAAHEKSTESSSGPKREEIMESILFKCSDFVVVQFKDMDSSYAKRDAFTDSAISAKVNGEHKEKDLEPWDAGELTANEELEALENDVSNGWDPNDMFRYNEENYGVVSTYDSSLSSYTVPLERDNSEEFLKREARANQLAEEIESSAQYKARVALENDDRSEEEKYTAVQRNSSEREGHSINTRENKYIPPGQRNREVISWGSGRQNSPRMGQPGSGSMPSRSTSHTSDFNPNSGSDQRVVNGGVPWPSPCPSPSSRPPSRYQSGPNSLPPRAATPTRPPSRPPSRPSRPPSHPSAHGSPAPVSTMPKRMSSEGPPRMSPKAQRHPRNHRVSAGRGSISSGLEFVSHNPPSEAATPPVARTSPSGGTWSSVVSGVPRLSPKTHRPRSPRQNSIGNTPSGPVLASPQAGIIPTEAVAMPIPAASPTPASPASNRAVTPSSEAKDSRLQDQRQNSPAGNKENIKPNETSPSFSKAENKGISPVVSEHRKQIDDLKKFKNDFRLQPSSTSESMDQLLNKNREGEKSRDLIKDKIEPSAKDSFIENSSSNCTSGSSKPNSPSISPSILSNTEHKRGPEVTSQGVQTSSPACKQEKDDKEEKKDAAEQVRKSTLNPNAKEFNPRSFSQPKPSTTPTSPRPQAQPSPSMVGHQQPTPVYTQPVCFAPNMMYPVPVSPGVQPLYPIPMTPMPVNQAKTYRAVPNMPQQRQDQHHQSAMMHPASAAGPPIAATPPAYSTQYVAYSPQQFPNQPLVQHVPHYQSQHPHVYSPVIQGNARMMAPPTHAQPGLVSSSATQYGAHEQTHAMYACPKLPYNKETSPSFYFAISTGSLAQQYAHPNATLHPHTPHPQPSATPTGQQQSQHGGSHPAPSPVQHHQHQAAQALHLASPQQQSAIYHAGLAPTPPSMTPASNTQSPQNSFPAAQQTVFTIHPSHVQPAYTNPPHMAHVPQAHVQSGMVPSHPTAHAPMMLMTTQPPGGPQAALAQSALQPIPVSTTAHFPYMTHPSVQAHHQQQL
row,SMILES,Potency
1,O=C(O)c1ccc(NC2=C/C(=N/S(=O)(=O)c3cccs3)c3ccccc3C2=O)cc1,22.4 µM (active)
2,COC(=O)C(=O)C/C(=N/Nc1ncnc2ccccc12)c1ccc(Cl)cc1,inactive
3,O=C(Nc1ccc(S(=O)(=O)Nc2nccs2)cc1)c1nn(-c2ccccc2)ccc1=O,inactive
4,COCCn1c(SCC(=O)NC2CC2)nc2ccccc21,inactive
5,CCOC(=O)CS(=O)(=O)c1nc(-c2ccc(F)cc2)cc(C(F)(F)F)n1,31.6 µM (active)
6,CCc1ccc(C(=O)Cn2ccsc2=N)cc1,inactive
7,CCc1ccc2nc3nc(C)cc(C)c3c(N)c2c1,inactive
8,CCC1CCCCN1CCCNC(=O)c1cc2c(Cl)nc3ccccc3c2s1 (stereo not drawn),31.6 µM (active)
9,CSc1nn(Cc2ccc(Cl)cc2)c(N(C(C)=O)C(C)=O)c1S(=O)(=O)c1ccccc1,25.1 µM (active)
10,COCCn1c2nc(=O)n(-c3ccccc3)c(=O)c-2nc2ccccc21,inactive
11,CCN(CC(=O)NCc1cccs1)C(=O)c1ccccc1F,inactive
12,Cc1ccc2sc(N(CCCN(C)C)C(=O)c3ccc(Br)s3)nc2c1C,35.5 µM (active)
13,O=[N+]([O-])c1cccc(NC(=S)N2CCOCC2)c1,inactive
14,OCCN1CCN(c2ncnc3c2ncn3[C@H]2CN(Cc3ccc(-c4ccccc4)cc3)C[C@@H](CO)O2)CC1,39.8 µM (active)
15,COc1ccc(C)cc1NC(=O)c1sc2ncnc(N3CCN(c4ccccn4)CC3)c2c1C,inactive
16,Cc1nn(-c2ccccc2)c(C)c1C(=O)Oc1ccccc1,inactive
17,CCOc1ccc(-c2oc3ccc(C)cc3c(=O)c2O)cc1,inactive
18,N#CC1=C(N)Oc2c(oc(CO)cc2=O)C1c1ccccc1[N+](=O)[O-] (stereo not drawn),inactive
19,COc1ccc2c(c1)CCCC21SC(NC(C)=O)=NN1C(C)=O (stereo not drawn),inactive
20,O=c1ccc2ccc(O)cc2o1,inactive
21,Cc1ccc(OCCSc2nc3ccccc3n2CC(=O)N2CCCCC2)c(C)c1,35.5 µM (active)
22,CN(CCC1CCCCO1)C(=O)CCc1nnc(CCCCc2ccccc2)o1 (stereo not drawn),inactive
23,COc1ccccc1/C=C/C1(C(=O)NC2CCCC2)CC(=O)N1c1ccc(F)cc1 (stereo not drawn),14.1 µM (active)
24,COc1cccc(CNC(=O)CCCc2nnc3n(C)c(=O)c4sccc4n23)c1,inactive
25,Cc1cc(O)nc(SCC(=O)Nc2ccnc3ccccc23)n1,inactive
26,C=CCOc1ccc(/C=N\NC(N)=S)cc1,22.4 µM (active)

row,SMILES,Potency
1,CCOC(=O)C(C(=O)c1ccccc1)C(c1ccccc1)c1nccc2ccccc12 (stereo not drawn),inactive
2,CN(Cc1ccccc1)C(NC(=O)c1ccco1)C(Cl)(Cl)Cl (stereo not drawn),inactive
3,CCOC(=O)c1c(NC(=O)Nc2ccc(C)cc2)sc2c1CCN(C)C2,inactive
4,O=C(CNC(=S)N(CCCN1CCOCC1)Cc1cccs1)NCc1ccccc1,inactive
5,O=C(N/N=C/c1cn(Cc2ccccc2)c2ccccc12)c1ccncc1,inactive
6,Cc1ccccc1NC(=O)c1ccc2snnc2c1,inactive
7,CC(C)c1c(C(=O)N/N=C/c2ccco2)nnn1-c1nonc1N,inactive
8,CCn1c(NCc2ccc(OC)cc2)nc2ccccc21,inactive
9,Cc1nc(CS(=O)(=O)c2ccccn2)sc1C(=O)NNC(=O)c1ccc(Cl)cc1,inactive
10,CCN(CC)CCCNC(=O)c1cn(-c2cccc(OC)c2)c(=O)c2ccccc12,inactive
11,COc1cc(OC)c(C(=O)OC(C)C(=O)Nc2cc(C(F)(F)F)ccc2Cl)cc1OC (stereo not drawn),inactive
12,COc1ccc(OC)c(NC(=O)COC(=O)c2ccc(OC)c(S(=O)(=O)N3CCOCC3)c2)c1,inactive
13,Cc1sc2ncnc(N/N=C/c3cccc(O)c3)c2c1C,inactive
14,CCOC(=O)C1=C(NC(=O)c2cc(S(=O)(=O)N3CCOCC3)ccc2C)Nc2ccccc2N=C1CC,inactive
15,O=C(CN1C(=O)COc2ccc(S(=O)(=O)NC3CCCC3)cc21)Nc1ccc(Cl)cc1,44.7 µM (active)
16,CCCCN1CC(c2nc3ccccc3n2CCCCOc2ccc(C)c(C)c2)CC1=O (stereo not drawn),39.8 µM (active)
17,Cc1ccc(OCCn2cnc(Cl)c2Cl)cc1,inactive
18,CC1(C)CC(NC(=O)c2ccc(Cl)c(S(=O)(=O)N(Cc3ccccc3)c3ccccc3)c2)CC(C)(C)N1,22.4 µM (active)
19,CCOc1ccc(C2C(C(=O)Nc3ccccc3)=C(C)N=c3s/c(=C/c4cccc(OCC(=O)O)c4)c(=O)n32)cc1 (stereo not drawn),inactive
20,CCCSc1nsc(NC(=O)Nc2ccc(F)cc2F)n1,31.6 µM (active)
21,COc1cc2ccc(=O)oc2c(O)c1OCC=C(C)C,inactive
22,COc1ccc(C(=O)/C=C/C(=O)N(Cc2ccccc2OC)C(C(=O)NC2CCCCC2)c2ccncc2)c(O)c1 (stereo not drawn),26.7 µM (active)
23,CN(CC(=O)Nc1cccc(C#N)c1)Cc1ccc(Cl)cc1,inactive
24,COc1ccccc1N1N=C(c2cccs2)CC1c1ccccc1 (stereo not drawn),inactive
25,O=C(O)c1ccc(/C=C/c2nc(O)c3c4c(sc3n2)CCC4)cc1,inactive
26,CCCC/N=C1\C(=O)N(C)c2cccc3c(O)c4ccccc4c1c23,inactive

row,SMILES,Potency
1,O=S(=O)(c1cc(Cl)ccc1Cl)N1CCN(c2ccccn2)CC1,inactive
2,COc1ccc(/C(C)=N/Nc2nc3ccccc3n3cnnc23)cc1OC,inactive
3,CC1(C)CC(NC(=O)c2sc3cc(Cl)ccc3c2Cl)CC(C)(C)N1,inactive
4,Cc1ccc(C)c(N2CCN(C(=O)c3ccc(Cn4c(=S)[nH]c5ccc(N6CCOCC6)cc5c4=O)cc3)CC2)c1,inactive
5,N#C/C(=C(/O)COC(=O)c1ccccc1O)c1nc2ccccc2s1,inactive
6,COc1cccc2[nH]c3c(O)ncnc3c12,inactive
7,CN(C)C(=O)c1coc2nc3ccccc3nc12,inactive
8,CCOC(=O)c1c(-c2ccc(C)o2)csc1NC(=S)NC(=O)N(C)C,39.8 µM (active)
9,NC(Cc1ccc(C(F)(F)F)cc1)c1csc(NC(=O)Nc2ccccc2Oc2ccccc2)n1 (stereo not drawn),39.8 µM (active)
10,CCS(=O)(=O)N1Cc2ccccc2CC1C(=O)N(C)CC(=O)Nc1ccc(OC)cc1 (stereo not drawn),inactive
11,CCc1cc2c(-c3ccccc3)cc(=O)oc2c2c1OCN(Cc1ccc(F)cc1)C2,inactive
12,C=CCc1cc(Cl)ccc1OCCCNC(C)C,inactive
13,N#CC1=C(c2ccccc2)/C(=C/c2ccccc2)OC1=O,22.4 µM (active)
14,CCOc1ccc(OCC)c(NC(=O)CN(c2ccc(C)cc2)S(=O)(=O)c2c(C)n[nH]c2C)c1,35.5 µM (active)
15,Cn1c(Cl)c(/C=N/OC(=O)C2CC2)c2ccccc21,inactive
16,Cc1ccccc1NC(=O)COc1ccc(Br)cc1C,inactive
17,CCN(CC)c1ccc(/C=C/C(=O)C2C(=O)C=C(C)OC2=O)cc1 (stereo not drawn),inactive
18,CCCn1c(/C=N/Nc2nc3ccccc3[nH]2)nc2ccccc21,35.5 µM (active)
19,COc1ccc2sc(-c3ccccc3OC)c(-c3ccc(OCCN(C)C)cc3)c2c1,39.8 µM (active)
20,CN(C)CCOCCOc1ccc(Cl)c2ccccc12,inactive
21,COc1cccc(C=C(C(C)=O)C(=O)c2ccccc2)c1,31.6 µM (active)
22,Cc1cccn2c(=O)c3cc(C(=O)NCC4CCCO4)c(=N)n(CCc4ccccc4)c3nc12 (stereo not drawn),inactive
23,Cn1nc(-c2ccccc2)c2nc3ccccc3nc21,inactive
24,CC(Oc1cc(F)ccc1[N+](=O)[O-])C(=O)Nc1ccc(S(=O)(=O)N2CCCC2)cc1 (stereo not drawn),inactive
25,COc1ccc(C2CC(c3cccs3)=NN2c2ccccc2)cc1 (stereo not drawn),inactive
26,Cc1cccc(C)c1N(CC(=O)NCc1ccc(F)cc1)C(=O)c1csnn1,inactive

row,SMILES,Potency
1,COCCCNCCCCSc1ccc(Cl)cc1,inactive
2,CCN(CC)C(=O)CSc1nc(-c2ccccc2)ccc1C#N,inactive
3,CC(C)Oc1ccc(C(CCNCc2ccc(O)cc2)c2ccccc2)cc1 (stereo not drawn),39.8 µM (active)
4,COc1ccc(-c2c3c(nc4sc(C(=O)Nc5ccccc5)c(N)c24)CCC3)cc1,inactive
5,COc1ccc(C2=CSC3=NCCN23)cc1Br,inactive
6,CCn1cc(Cl)c(C(=O)Nc2cc(C(=O)OC)cc(C(=O)OC)c2)n1,inactive
7,CCOc1ccc(CCNC(=O)C2CC(=O)N(Cc3ccc(OC)cc3)C2)cc1OCC (stereo not drawn),inactive
8,CCCCCCCNC(=O)C1(CC2CC(c3ccc(Cl)cc3)=NO2)CCNCC1 (stereo not drawn),25.1 µM (active)
9,CCOC(=O)Cc1csc(N/C=C2/C(=O)N(c3ccccc3C(F)(F)F)C(=O)c3ccccc32)n1,inactive
10,Cc1sc2c(c1C)C(O)=C(/C=N/c1ccccn1)S(=O)(=O)N2C,inactive
11,COc1ccc(CNc2nc(C)cc(C)c2C#N)cc1,inactive
12,COc1cccc(CN2C(=O)c3cccc(N)c3C2=O)c1,inactive
13,O=C(NN=C1CCCC1)NC1CCCCC1,inactive
14,CCCn1c(=O)c(C(=O)Nc2ccccc2C)c(O)c2ccccc21,inactive
15,N#Cc1ccc(C(=O)CSc2nnc(-c3ccc(C(F)(F)F)cn3)s2)cc1,inactive
16,O=C(Nc1ccc(Cl)cc1)/C(=C/c1cccc(O)c1)c1nc2ccccc2s1,12.6 µM (active)
17,Cc1cc(C)n2nc(C(=O)OCC(=O)NC3CCS(=O)(=O)C3)nc2n1 (stereo not drawn),inactive
18,C=CC[C@H](CC(=O)N(CCO)Cc1ccccc1)C(=O)N[C@H](COC(=O)[C@@H](CC=C)Cc1ccc(F)cc1)C(C)(C)C,28.2 µM (active)
19,Cc1ccc2nc3c(cc(C(N)=S)c(=N)n3CCCOC(C)C)c(=O)n2c1,inactive
20,Nc1cc(C(F)(F)F)cc([N+](=O)[O-])c1N,inactive
21,N#Cc1c(C(F)(F)F)cc(-c2ccco2)nc1SCc1ccncc1,inactive
22,O=C(Nc1ccccc1)c1cc(S(=O)(=O)Nc2cccnc2)ccc1Cl,inactive
23,CCCCN(CCCNC(=O)c1cc(Nc2ccc(OC)c(OC)c2)nc2ccccc12)Cc1ccccc1,22.4 µM (active)
24,Oc1ccc(CN2CCc3ccccc3C2)c2cccnc12,7.94 µM (active)
25,CC(C)(C)c1ccc(C2=CC(c3ccccc3F)n3ncnc3N2)cc1 (stereo not drawn),inactive
